Sampled rows, rich in hits. Any-hit rate of the full collection: about 2.5%.
OPRK1 antag MB: antagonists of human kappa opioid receptor OPRK1, Maybridge library; P41145; OPRK1 cells, antagonist mode, fluorescence readout; inhibition, % at 9 µM; 16,000 tested, 0.4% active; in the data active = inhibition above about 50%
S1P1 agonist: activates the human S1P1 receptor. P21453. activation, % at 4.5 µM. 16,000 tested, 1.5% active. S1P1 agonist cell-based reporter assay; in the data active = activation above about 80%
Target sequence (P21453 whole entry, looked up): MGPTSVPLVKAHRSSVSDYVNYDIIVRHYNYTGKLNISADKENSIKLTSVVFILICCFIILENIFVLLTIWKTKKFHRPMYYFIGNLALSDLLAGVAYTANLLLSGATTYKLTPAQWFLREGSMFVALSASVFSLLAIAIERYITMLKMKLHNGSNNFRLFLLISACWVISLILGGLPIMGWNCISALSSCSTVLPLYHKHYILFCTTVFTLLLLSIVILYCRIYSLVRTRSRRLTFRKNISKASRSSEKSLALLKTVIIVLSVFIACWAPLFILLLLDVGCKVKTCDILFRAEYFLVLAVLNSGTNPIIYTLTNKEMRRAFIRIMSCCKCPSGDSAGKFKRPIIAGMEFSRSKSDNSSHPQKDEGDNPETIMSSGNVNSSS
rat GALR2 agon: agonists of rat galanin receptor 2 (GALR2); 16,000 tested, 0.5% active; O08726; AID 833; cell-based GALR2 agonist screen; activation, % at 10 µM; in the data active = activation above about 15%
TLR4 MyD88 blk: TLR4-MyD88 interaction inhibition; inhibition, % at 10 µM; O00206; 16,000 tested, 0.06% active; Cell-based TLR4-MyD88 binding inhibition assay; in the data active = inhibition above about 45%
Each line names hits and unclear results; the compound was inactive in the other large screens.

Cn1c(=O)c2cc3cc(Cl)ccc3nc2c2c(=O)n(-c3ccccc3)c(=O)n(-c3ccccc3)c21	OPRK1 antag MB 70.1
CCOC(=O)c1nnc2c3c(-c4ccccc4)c(-c4ccccc4)nnc3nn2c1C	S1P1 agonist 101
Cc1ccc(-c2nc(NC(=O)c3c(C)noc3C)sc2C)cc1Cl	none
NNC(=O)CN1C(=O)CSc2ccc(C(F)(F)F)cc21	none
Cc1nc(C(F)(F)F)ccc1C(=O)N1CCN(c2nc3ccc(Cl)cc3s2)CC1	S1P1 agonist 88
Nc1nc(SCc2c(F)cccc2Cl)n[nH]1	none
N#C/C(=N\Nc1ccc(C(F)(F)F)cc1)S(=O)(=O)c1cccs1	S1P1 agonist 110
CCOC(=O)Cn1c(=O)c(-c2nc(-c3ccc(Cl)cc3)cs2)cn(C(C)C)c1=O	rat GALR2 agon 16
NS(=O)(=O)c1cc(Br)c(Cl)s1	none
CNc1ncnc(NNC(=O)Nc2ccc(OC(F)(F)F)cc2)c1[N+](=O)[O-]	none
N#Cc1csc(-c2ccc(F)cc2F)n1	none
O=C1Nc2ccccc2/C1=N\N=C\c1cc(Br)ccc1O	none
Cc1cc(C)n(-c2ncnc3c2nnn3Cc2ccccc2Cl)n1	none
Cc1ccc(C)n1N1C(=O)c2ccccc2C1=O	none
COC(=O)c1ccc([N+](=O)[O-])c(Oc2ccc(Cl)cc2Cl)c1	none
Cn1ccnc1CS(=O)(=O)c1cc(Cl)c(Oc2ccc([N+](=O)[O-])cc2Cl)c(Cl)c1	S1P1 agonist 104.5
COC(=O)c1cc(-c2ccc(S(=O)(=O)NCc3ccc4c(c3)OCO4)cc2)c(C(F)(F)F)s1	none
Cc1cc(-c2onc(C)c2C(=O)O/N=C(\N)c2cccc(C(F)(F)F)c2)no1	none
CSc1nc(-c2cccs2)cc(C(F)(F)F)c1C#N	rat GALR2 agon 31
CSc1nc(N)nc(-c2cccs2)c1C#N	none
COC(=N)c1nccnc1SCc1ccc(F)cc1	none
c1cncc(Cn2cccc2)c1	none
CSc1ccc(OC(=O)c2ccc(Cl)cc2)cc1	none
COc1ccc(NC(=S)NC(C)(C)C)c([N+](=O)[O-])c1	S1P1 agonist 89.8
COC(=O)CCCCCCCC(=O)Nc1ccc(Cl)cc1	none
Cc1nn(-c2ccccc2)nc1C(=O)NNC(=O)CSCc1cccc2ccccc12	S1P1 agonist 89.4
COC(=O)/C=C1\SC(c2ccccc2)=NC1=O	none
CC(Oc1ccc2oc3ccccc3c(=O)c2c1)C(=O)O (stereo not drawn)	none
Cc1noc(C)c1S(=O)(=O)NN	none
Cc1cc(C(=O)NC(C)c2ccccc2)c(C)o1 (stereo not drawn)	none
COc1ccc(-c2nc(-c3ccc(OS(=O)(=O)N(C)C)cc3)no2)cc1OC	S1P1 agonist 107 (no result: TLR4 MyD88 blk)
N#Cc1cnc(Oc2ccc(Cl)cc2)nc1N	rat GALR2 agon 21
Cc1ccc(CSc2nnc(-c3cnccn3)s2)cc1	S1P1 agonist 93
COc1cc(Cl)ccc1N/N=C(\C#N)C(N)=O	none
CC(=O)Nc1cccc(OCCCNS(=O)(=O)c2cn(C)c(C)n2)c1	none
CCOC(=O)c1c(NC(=S)Nc2cc(C)nn2-c2ccccc2)sc(C)c1C	none
N/C(=N/OC(=O)c1ccno1)c1ccc(C(F)(F)F)cc1	none
COc1ccc(-c2cc(C(F)(F)F)n3nc(C4CC4)cc3n2)cc1	S1P1 agonist 85.0
CC(C)(C)/C(=N/O)c1cccs1	none
CSc1ccc(Oc2cccc(F)c2C#N)cc1	none
O=S(=O)(c1ccccc1)N1CCN(c2ncnc3sccc23)CC1	S1P1 agonist 92
COC(CNC(=O)C(=O)Nc1ccc(Cl)cc1Cl)OC	none
Cc1c(Cl)cccc1Nc1n[nH]c(=O)s1	none
Cc1cc(C(=O)NNc2cc(C(F)(F)F)ccc2Cl)n(C(C)(C)C)n1	none
Cc1cc(C(=O)/C(C#N)=N/Nc2cccc(Cl)c2)n(C(C)(C)C)n1	S1P1 agonist 88
Cn1cc(C(=O)O/N=C(\N)c2ccc(C(C)(C)C)cc2)c(C(F)(F)F)n1	S1P1 agonist 100.0
COc1ccc(-c2cc(C(F)(F)F)n3nc(-c4ccco4)cc3n2)cc1OC	rat GALR2 agon 26.9
COc1cc([N+](=O)[O-])c(OC)cc1SCc1n[nH]c(=S)n1-c1ccc(C)cc1	OPRK1 antag MB 76.4
CN(C)c1ccc(/C=N/Nc2c(Cl)cncc2Cl)cc1	none
COC(=O)C(C(C)=O)C(=O)c1ccccc1[N+](=O)[O-] (stereo not drawn)	none
COc1ccc(C(=O)CC(C(=O)c2ccccc2)c2ccccc2)cc1 (stereo not drawn)	S1P1 agonist 102
CCCCCCCCCCCC(=O)ON1C(=O)CCC1=O	OPRK1 antag MB 50.5
O=S(=O)(Nc1ccc(Cl)cc1OC(F)(F)F)C(F)(F)F	none
COc1ccccc1NC(=O)NCCN1CCN(Cc2ccccc2)CC1	OPRK1 antag MB 80.2
O=C(/C=C/c1cc(-c2ccccc2)c(C(F)(F)F)s1)c1cccs1	OPRK1 antag MB 63.3, S1P1 agonist 100.5
N#Cc1ccccc1NC(=O)CSc1ncccn1	none
CC(C)(C)c1ccc(C(=O)c2ncc[nH]2)cc1	S1P1 agonist 102.8
O=[N+]([O-])c1ccc(N2CCCC2)c(Cn2ccnc2)c1	none
CC(C)NC(=O)N(Cc1cccnc1)Cc1ccc(Cl)cc1Cl	none
COC(=O)CSc1nc(C)nc(SC)c1C#N	none
COc1ccc(-c2nc(-c3cccc(C)c3)no2)cc1OC	S1P1 agonist 97
S=C(NCc1ccco1)Nc1cccnc1	S1P1 agonist 119.7
Cc1cc(N=Nc2ccc(Cl)cc2)cc(CN2CCOCC2)c1O	S1P1 agonist 95.3
Cc1cc(-c2n[nH]c(=S)n2C)nn1-c1ccc([N+](=O)[O-])cc1	S1P1 agonist 100
O=[N+]([O-])c1ccc(N2CCN(c3ccc([N+](=O)[O-])cc3CO)CC2)c(CO)c1	S1P1 agonist 82
NC(=NC(=O)c1cccc(C(F)(F)F)c1)c1ccc(C(F)(F)F)cn1	OPRK1 antag MB 58
COc1ccc(CCN2C(=O)CCC(C(=O)O)C2c2cc(OC)c(OC)c(OC)c2)cc1OC (stereo not drawn)	S1P1 agonist 116
COc1ccc(-c2cc(-c3ccc(OC)cc3)c3c(=O)n(C)c(=O)n(C)c3n2)cc1	S1P1 agonist 81.2 (no result: TLR4 MyD88 blk)
Cc1cc(S(=O)(=O)NCCNc2nccc(C(F)(F)F)n2)c(C)cc1Cl	none
CCN(CC)c1ccc(N=Nc2ccc(Br)cn2)c(O)c1	S1P1 agonist 85.5
CCOC(=O)[C@@H](N)CCSC	OPRK1 antag MB 52
Cc1nnsc1C(=O)Oc1ccc([N+](=O)[O-])cc1	none
CC(C)(C)C(C)(C#N)Nc1ccc(Cl)cc1 (stereo not drawn)	rat GALR2 agon 45.3
O=c1c2c(-c3ccc([N+](=O)[O-])cc3)onc2n(-c2ccccc2)c(=O)n1-c1ccccc1	S1P1 agonist 123
O=C1Nc2ccc(OC(F)(F)F)cc2C1=O	rat GALR2 agon 25.8
O=C(CC(C(=O)c1ccccc1)c1cccs1)c1ccc(Cl)cc1 (stereo not drawn)	none
COC(=O)c1sc(C(F)(F)F)c(-c2ccccc2)c1N	S1P1 agonist 98.3 (no result: TLR4 MyD88 blk)
O=C(NCc1ccccn1)c1cccc(C(F)(F)F)n1	none
C[n+]1cccc(-c2n[nH]c(-c3ccccc3)n2)c1	S1P1 agonist 110.0
OC(COc1ccc(N=Cc2ccc(Cl)cc2)cc1)CN1CCCCC1 (stereo not drawn)	none
Cc1ccc(OC(=O)c2c([N+](=O)[O-])c(C)nn2C)c(C)c1	none

Screening data as filed in PubChem.
